Structures are written as SMILES. Activity calls are given as the source filed them. How the source made its calls: active means hit-call score of the fitted dose curve at least 0.9, where 1 is the maximum; inactive means score below 0.9.

Chain of Aryl hydrocarbon receptor (Homo sapiens) (P35869 whole entry, looked up): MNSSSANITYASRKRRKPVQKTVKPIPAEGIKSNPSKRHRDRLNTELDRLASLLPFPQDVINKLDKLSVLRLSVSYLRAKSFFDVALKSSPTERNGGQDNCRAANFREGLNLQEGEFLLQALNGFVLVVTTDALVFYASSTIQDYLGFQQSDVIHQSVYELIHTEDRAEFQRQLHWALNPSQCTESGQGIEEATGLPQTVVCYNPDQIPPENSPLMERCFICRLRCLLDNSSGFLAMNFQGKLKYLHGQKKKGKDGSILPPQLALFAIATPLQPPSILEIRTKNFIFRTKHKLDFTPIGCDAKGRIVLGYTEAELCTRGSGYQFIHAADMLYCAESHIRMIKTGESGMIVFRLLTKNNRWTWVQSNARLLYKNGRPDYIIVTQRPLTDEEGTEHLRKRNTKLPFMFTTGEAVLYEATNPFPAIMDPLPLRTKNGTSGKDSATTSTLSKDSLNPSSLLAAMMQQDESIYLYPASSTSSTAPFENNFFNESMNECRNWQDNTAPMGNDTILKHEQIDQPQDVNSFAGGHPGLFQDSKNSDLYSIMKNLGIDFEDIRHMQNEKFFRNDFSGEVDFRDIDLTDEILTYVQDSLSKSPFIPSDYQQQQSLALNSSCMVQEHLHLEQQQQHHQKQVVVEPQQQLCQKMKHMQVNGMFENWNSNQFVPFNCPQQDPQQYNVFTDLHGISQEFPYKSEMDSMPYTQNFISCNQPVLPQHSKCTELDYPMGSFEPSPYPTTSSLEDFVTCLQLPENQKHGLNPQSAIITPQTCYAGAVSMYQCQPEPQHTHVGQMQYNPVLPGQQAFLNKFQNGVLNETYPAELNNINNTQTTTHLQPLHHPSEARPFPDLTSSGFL

The target of this experiment is Aryl hydrocarbon receptor (Homo sapiens) (UniProt P35869). Briefly: ATG_Ahr_CIS: Attagene CIS-FACTORIAL HepG2 Assay for human Aryl Hydrocarbon Receptor (Ahr) (AID 2282930). The following applies: HepG2 AhR cis-factorial reporter transcription; actives raise or lower the signal. The method, then:
ATG_CIS is a cell-based, multiplexed-readout assay that uses HepG2, a human liver cell line, with measurements taken at 24 hours after chemical dosing in a 24-well plate.ATG_Ahr_CIS is one of 52 assay component(s) measured or calculated from the ATG_CIS assay. It is designed to make measurements of mRNA induction, a form of inducible reporter, as detected with fluorescence intensity signals by Reverse transcription polymerase chain reaction (RT-PCR) and Capillary electrophoresis technology.Data from the assay component ATG_Ahr_CIS was analyzed into 1 assay endpoint. This assay endpoint, ATG_Ahr_CIS, was analyzed with bidirectional fitting relative to DMSO as the negative control and baseline of activity. Using a type of inducible reporter, measures of mRNA for gain or loss-of-signal activity can be used to understand the reporter gene at the transcription factor-level as they relate to the gene AHR. Furthermore, this assay endpoint can be referred to as a primary readout, because this assay has produced multiple assay endpoints where this one serves a reporter gene function. To generalize the intended target to other relatable targets, this assay endpoint is annotated to the dna binding intended target family, where the subfamily is basic helix-loop-helix protein.
Human liver HepG2 cells are transiently transfected with multiple reporter transcription units (MRTUs) in 6-well plates using FuGene 6 reagent (Roche; 3 ml FuGene/1 mg DNA). The MRTU constructs are regulated by a cis-regulating element (promoter). […] A major difference between the CIS and TRANS system is that in CIS activities of endogenous TFs are measured, whereas the TRANS assay evaluates changes in activities of exogenous, chimeric NR-Gal4 proteins. […] At the end of 24 hour incubation, total RNA was isolated using TriZol reagent (Invitrogen). The isolated RNA is then reverse-transcribed using oligo(dT) primer and Mo-MLV reverse transcriptase (Invitrogen) with DNAse I (Ambion) treatment for 30 min. The one-tenth of the produced cDNA was amplified by PCR using Taq DNA polymerase (Invitrogen) and two reporter sequence-specific primers. The PCR products were fluorescently labeled by primer extension with 6-arboxyfluorescein (6-FAM) 5'-labeled reporter sequence-specific primer (2 min at 95 C, 20 s at 68 C and 10 min at 72 C) and these products were digested with 5U of HpaI (New England Biolabs) for 2h at 37 C. […] The raw capillary electrophoresis data was processed using Attagraph software (Attagene).
`CCC(C)C=O` (stereo not given): the compound was called inactive. As for `CCC(CO)CO`, the outcome was inactive. As for `CCOc1nc(F)cc2nc(S(=O)(=O)Nc3c(Cl)cccc3C(=O)OC)nn12`, the outcome was inactive.

Consider `C(=CC=Nc1ccccc1)C=CNc1ccccc1`, for which the AC50 was 10.1 µM (active).

On to `c1ccc(-c2ccccn2)nc1`, for which the result was inactive. Regarding `CC(C)CCCCCOC(=O)CCS`, the compound was called inactive. Consider `C=CC(=O)OCCOC(=O)C=C`, for which the result was inactive. Regarding `NC(=O)C1CO1` (stereo not given), the compound was called inactive.

Consider `C=C(C)[C@@H]1CCC2=CCC[C@@H](C)[C@]2(C)C1`, for which the compound was called inactive. In the case of `CCC(Cc1ccccc1)(C(=O)c1ccc(N2CCOCC2)cc1)N(C)C` (stereo not given), the compound was called inactive. For `CCCc1ccc(OC)cc1`, the call was inactive. With `CCOC(=O)c1ccc(N(C)C)cc1`, the AC50 is 44.4 µM (active).

With `C[Si](C)(C)O[Si](O)(O)O`, the call was inactive. As for `CC1(C)[C@H]2CC[C@]1(C)C(=O)C2`, the compound was called inactive.

For the compound `Cc1ccc(N/N=c2\c(=O)cc/c(=N/Nc3ccc(S(=O)(=O)O)cc3)c2=O)c(C)c1`, the AC50 was 9.18 µM (active). Regarding `CC(=O)Oc1ccc(C)cc1`, the compound was called inactive. Regarding `CC(C)c1ccc2cc(C(C)C)ccc2c1`, the AC50 is 135 µM (active). For the compound `CCC(CC)C(=O)O`, the compound was classed as inactive. Turning to `Cc1ccc(C(C)c2ccc(C)c(C)c2)cc1C`, the outcome was inactive. On to `S=C(NC1CCCCC1)NC1CCCCC1`, for which the outcome was inactive.

With `Nc1ccc(Cl)cc1Cl`, the outcome was inactive.

Consider `CCCCCC/C=C\CCCCCCCC(=O)O`, for which the compound was classed as inactive. Regarding `CCCCCCC1(C)CCC(=O)O1` (stereo not given), the AC50 was 44.4 µM (active). For `O=C(c1ccccc1)c1ccc(O)c(O)c1O`, the AC50 was 84.4 µM (active). On to `CCCCC/C=C\CCC=O`, for which the compound was called inactive. As to `Cc1ccccc1C`, the outcome was inactive.

With `CC(C)=CC1CC(C)CCO1` (stereo not given), the outcome was inactive. For `O=S(=O)(O)CC(O)CCl` (stereo not given), the call was inactive.

With `O=c1cc(-c2ccccc2)oc2ccccc12`, the AC50 was 7.62 µM (active).

Regarding `Cc1ccc2c(c1)C(=O)c1ccccc1C2=O`, the half-maximal activity concentration (AC50) was 9.39 µM (active). Consider `CCCNC(=O)NS(=O)(=O)c1ccc(Cl)cc1`, for which the outcome was inactive. As for `Cc1ccc(N)c([N+](=O)[O-])c1`, the result was inactive.

For the compound `Cc1cc(C)c(C)c(O)c1`, the call was inactive.

For the compound `O=S(=O)(O)c1cc(S(=O)(=O)O)c2ccc3c(S(=O)(=O)O)cc(S(=O)(=O)O)c4ccc1c2c43`, the compound was classed as inactive. On to `CC(CC=O)CCCC(C)(C)O` (stereo not given), for which the call was inactive. `Cc1cnc(NC(=O)C2=C(O)c3ccccc3S(=O)(=O)N2C)s1`: the AC50 was 100 µM (active). As to `COC(=O)c1c(C)cc(O)c(C)c1O`, the compound was classed as inactive. Take `C=C[Si](C)(C)O[Si](C)(C)C=C`: the AC50 is 100 µM (active). In the case of `O=C(c1ccc(O)cc1)c1ccc(O)cc1O`, the call was inactive. Take `O=C1CCCC1`: the compound was classed as inactive.

Source of the values: PubChem BioAssay (EPA / NIEHS).
